Data on 27 compounds can be found in the supplement of paper PMC4840960.

The subject of test [1] is E18 rat cortical neuron-glia co-culture. Put plainly: fiber score / MBP score (myelination specific beyond OL differentiation) (ratio); higher = more myelination-specific MBP alignment. The following applies: treatment time: 8 days (DIV5-DIV13). A digest of the protocol: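 The measure is the ratio of fiber score to MBP score, where fiber score is continuous MBP fiber length per Olig2+ nucleus and MBP score is thresholded MBP area × intensity per Olig2+ nucleus. Primary E18 rat cortical co-cultures received library compounds at 1 or 5 µM in myelination medium from DIV5 to DIV13, then were fixed in 4 % paraformaldehyde and stained for MBP, Olig2 and DAPI before analysis of four 10X fields per well in duplicate wells.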

Test [2] shares this test system. Put plainly: myelination (MBP fiber length per Olig2+ nucleus), % of 1 µM DAPT response (DMSO = 0) (% of DAPT); higher = more myelination, active = 50 or more. The following applies: treatment time: 8 days (DIV5-DIV13). A digest of the protocol: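 The myelination value was the continuous straight MBP fiber length per Olig2+ nucleus, scaled between 0.1 % DMSO (0) and a 1 µM positive control (100). It was measured in primary E18 rat cortical co-cultures treated with library compounds at 1 or 5 µM in myelination medium from DIV5 through DIV13. Cells were fixed in 4 % paraformaldehyde and stained for MBP, Olig2 and DAPI, and four 10X fields per well were imaged in duplicate wells.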

SMILES strings stand for the structures. ± gives the standard deviation of the averaged measurements.

`CC12CC3CC(C)(C1)CC(N)(C3)C2` [Memantine]: the “fiber score / MBP score” value in test [1] (1 µM) amounted to 1.07 ± 0.024; in test [1] (5 µM) it was 0.838 ± 0.13. The myelination in test [2] (1 µM) was 12.9 (inactive); in test [2] (5 µM), -7.18 (inactive).

For `Nc1nc2c(ncn2COCCO)c(=O)[nH]1` [Acyclovir], the “fiber score / MBP score” value in test [1] (1 µM) came to 0.568; in test [1] (5 µM), 1.1. Besides, the myelination in test [2] (1 µM) was -11.9 (inactive); in test [2] (5 µM) it was 29.3 (inactive).

As to `CN(C)CCCC1(c2ccc(F)cc2)OCc2cc(C#N)ccc21` (stereo not drawn) [Citalopram], the “fiber score / MBP score” value in test [1] (1 µM) came out at 0.773 ± 0.29; in test [1] (5 µM), 0.571 ± 0.19. In addition, the myelination in test [2] (1 µM) is -18.2 (inactive); in test [2] (5 µM), -19 (inactive).

Turning to `Nc1c2c(nc3ccccc13)CCCC2` [Tacrine], the figures for the “fiber score / MBP score” value in test [1] (1 µM) and in test [1] (5 µM) were 0.655 and 0.566, respectively. Also, the myelination in test [2] (1 µM) was -9.65 (inactive); in test [2] (5 µM), -14.9 (inactive).

For the compound `CCOC(=O)N1CCC(=C2c3ccc(Cl)cc3CCc3cccnc32)CC1` [Loratadine], the “fiber score / MBP score” value in test [1] (1 µM) came out at 0.832; in test [1] (5 µM), 0.575. Also, the figures for the myelination in test [2] (1 µM) and in test [2] (5 µM) were -5.25 (inactive) and -5.18 (inactive), respectively.

With `CCCc1cc(=O)[nH]c(=S)[nH]1` [Propylthiouracil], the “fiber score / MBP score” value in test [1] (1 µM) stood at 0.95; in test [1] (5 µM), 0.854. Moreover, the myelination in test [2] (1 µM) was -9.29 (inactive); in test [2] (5 µM), -11.9 (inactive).

As for `c1ccc2[nH]c(-c3cscn3)nc2c1` [Thiabendazole], the results for the “fiber score / MBP score” value in test [1] (1 µM) and in test [1] (5 µM) were 1.05 and 0.885, respectively. In addition, the myelination is 0.461 (inactive) in test [2] (1 µM) and -0.348 (inactive) in test [2] (5 µM).

Turning to `CC[C@@H]1C(=O)OC[C@@H]1Cc1cncn1C` [Pilocarpine], the “fiber score / MBP score” value in test [1] (1 µM) was 0.814; in test [1] (5 µM) it was 0.782. Further, the myelination was -24.8 (inactive) in test [2] (1 µM) and -11.2 (inactive) in test [2] (5 µM).

Take `O=c1[nH]c(=O)n(C2CCCO2)cc1F` (stereo not drawn) [Tegafur]: the entries for the “fiber score / MBP score” value in test [1] (1 µM) and in test [1] (5 µM) were 0.967 and 0.729, respectively. The myelination is -11.7 (inactive) in test [2] (1 µM) and 34.5 (inactive) in test [2] (5 µM).

Take `Cc1cc2c(s1)Nc1ccccc1N=C2N1CCN(C)CC1` [Olanzapine]: the “fiber score / MBP score” value was determined as 1.2 in test [1] (1 µM) and 0.751 in test [1] (5 µM). Moreover, the results for the myelination in test [2] (1 µM) and in test [2] (5 µM) were -0.209 (inactive) and -13.5 (inactive), respectively.

In the case of `CCN(CC)CCNC(=O)c1cc(Cl)c(N)cc1OC` [Metoclopramide], the figures for the “fiber score / MBP score” value in test [1] (1 µM) and in test [1] (5 µM) were 0.848 and 0.91, respectively. In addition, the results for the myelination in test [2] (1 µM) and in test [2] (5 µM) were -6.65 (inactive) and -2.72 (inactive), respectively.

For `CCCN(CCC)S(=O)(=O)c1ccc(C(=O)O)cc1` [Probenecid], the “fiber score / MBP score” value in test [1] (1 µM) worked out at 0.973; in test [1] (5 µM), 1.44. Also, the myelination was 0.863 (inactive) in test [2] (1 µM) and 11.7 (inactive) in test [2] (5 µM).

Take `COc1ccccc1N1CCN(CC(O)COc2cccc3ccccc23)CC1` (stereo not drawn) [Naftopidil]: the “fiber score / MBP score” value was 0.655 in test [1] (1 µM) and 0.695 in test [1] (5 µM). The myelination in test [2] (1 µM) is -33.5 (inactive); in test [2] (5 µM) it was 15 (inactive).

For the compound `CC(COc1ccccc1Cc1ccccc1)N1CCCCC1` (stereo not drawn) [Benproperine], the “fiber score / MBP score” value worked out at 0.726 in test [1] (1 µM) and 0.819 in test [1] (5 µM). In addition, the myelination in test [2] (1 µM) is -8.06 (inactive); in test [2] (5 µM), -4.27 (inactive).

`NC(=O)c1cnccn1` [Pyrazinamide]: the “fiber score / MBP score” value came out at 0.64 in test [1] (1 µM) and 0.862 in test [1] (5 µM). In addition, the myelination in test [2] (1 µM) is -16.4 (inactive); in test [2] (5 µM), -9.54 (inactive).

Regarding `CC(C)NCC(O)COc1cccc2ccccc12` (stereo not drawn) [Propranolol], the entries for the “fiber score / MBP score” value in test [1] (1 µM) and in test [1] (5 µM) were 1.55 and 0.95, respectively. For the same compound, the myelination in test [2] (1 µM) was 9.85 (inactive); in test [2] (5 µM), 1.55 (inactive).

Regarding `COc1cc(OC)c(C(=O)CCCN2CCCC2)c(OC)c1` [Buflomedil], the results for the “fiber score / MBP score” value in test [1] (1 µM) and in test [1] (5 µM) were 0.901 and 0.768, respectively. Further, the myelination was -13.2 (inactive) in test [2] (1 µM) and -13.3 (inactive) in test [2] (5 µM).

As to `CNCC[C@@H](Oc1ccccc1C)c1ccccc1` [Atomoxetine], the “fiber score / MBP score” value in test [1] (1 µM) amounted to 0.774; in test [1] (5 µM), 0.721. The results for the myelination in test [2] (1 µM) and in test [2] (5 µM) were -18.6 (inactive) and -17.2 (inactive), respectively.

For `C=C1/C(=C\C=C2/CCC[C@]3(C)[C@@H]([C@H](C)/C=C/[C@@H](O)C4CC4)CC[C@@H]23)C[C@@H](O)C[C@@H]1O` [Calcipotriene], the “fiber score / MBP score” value in test [1] (1 µM) worked out at 0.711; in test [1] (5 µM), 0.6. Also, the myelination in test [2] (1 µM) was -43.8 (inactive); in test [2] (5 µM) it was -82.7 (inactive).

In the case of `CC(=O)[C@H]1CC[C@H]2[C@@H]3C[C@H](C)C4=CC(=O)CC[C@]4(C)[C@H]3[C@@H](O)C[C@]12C` [Medrysone], the figures for the “fiber score / MBP score” value in test [1] (1 µM) and in test [1] (5 µM) were 1.11 and 1.1, respectively. The myelination in test [2] (1 µM) is 5.47 (inactive); in test [2] (5 µM), 6.18 (inactive).

For the compound `CCOc1cc(CC(=O)N[C@@H](CC(C)C)c2ccccc2N2CCCCC2)ccc1C(=O)O` [Repaglinide], the “fiber score / MBP score” value in test [1] (1 µM) came to 0.81; in test [1] (5 µM) it was 1.19. The myelination in test [2] (1 µM) is -8.93 (inactive); in test [2] (5 µM), 2.54 (inactive).

With `Nc1c2c(nc3c1CCC3)CCCC2` [Amiridine], the “fiber score / MBP score” value in test [1] (1 µM) is 0.702; in test [1] (5 µM), 0.8. For the same compound, the myelination in test [2] (1 µM) is -26.8 (inactive); in test [2] (5 µM), -17.6 (inactive).

Take `COc1cc2nc(N(C)CCCNC(=O)C3CCCO3)nc(N)c2cc1OC` (stereo not drawn) [Alfuzosin]: the entries for the “fiber score / MBP score” value in test [1] (1 µM) and in test [1] (5 µM) were 0.472 and 0.636, respectively. Moreover, the myelination in test [2] (1 µM) was -57.9 (inactive); in test [2] (5 µM) it was -36.4 (inactive).

In the case of `CC(=O)NC[C@H]1CN(c2ccc(N3CCOCC3)c(F)c2)C(=O)O1` [linezolid], the figures for the “fiber score / MBP score” value in test [1] (1 µM) and in test [1] (5 µM) were 0.899 and 0.929, respectively. For the same compound, the myelination in test [2] (1 µM) is -7.33 (inactive); in test [2] (5 µM), 0.414 (inactive).

In the case of `C#C[C@]1(O)CC[C@H]2[C@@H]3CCC4=Cc5oncc5C[C@]4(C)[C@H]3CC[C@@]21C` [Danazol], the “fiber score / MBP score” value in test [1] (1 µM) came to 0.577; in test [1] (5 µM), 0.557. Moreover, the myelination in test [2] (1 µM) was -20.4 (inactive); in test [2] (5 µM), -24.3 (inactive).

As to `NC(=O)c1ncn([C@@H]2O[C@H](CO)[C@@H](O)[C@H]2O)n1` [Ribavirin], the “fiber score / MBP score” value in test [1] (1 µM) was 1.17; in test [1] (5 µM), 1.03. Moreover, the myelination is 3.44 (inactive) in test [2] (1 µM) and 4.23 (inactive) in test [2] (5 µM).

With `Cc1occc(=O)c1O` [Maltol], the entries for the “fiber score / MBP score” value in test [1] (1 µM) and in test [1] (5 µM) were 0.739 and 0.672, respectively. Besides, the myelination in test [2] (1 µM) is -10.1 (inactive); in test [2] (5 µM), -13.4 (inactive).
